# CtBP-E1A blk = blocks the CtBP interaction with E1A | activity change, % (no concentration beside the values) | AlphaScreen GST-E1A/His-CtBP binding, 1536-well; stronger effect = lower value | 0.49% of 340,000 active; in the data active = activity change below about -65%; inconclusive = mostly about -30% to -63%; note: % is set by controls: 0 for no effect and ±100 for the full control effect
#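 Protein mix (5X: 125 nM each GST-E1A, His-CtBP) was incubated with pinned compound 2 h at 37 deg C in dark, in 50 mM Tris pH 8.0 buffer with 300 mM NaCl. Glutathione donor and nickel acceptor beads followed; AlphaScreen signal read after 1 h.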
# HP1b binding inh = inhibitors of HP1-beta chromodomain binding to methylated histone tails; 0.56% of 390,000 active; Potency, µM (series often up to 114 µM), for inactives: at the top dose activity change, negative = inhibition, most hits filed as inhibitors; AlphaScreen HP1-beta / biotin-H3K9me3 peptide binding; P83916; note: potency is the fitted concentration of half-maximal effect; nearly all actives have a fitted effect of over 70% in size
#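 Compound inhibition of the preformed complex between 50 nM HP1-beta and 50 nM biotinylated H3K9me3 peptide was read by AlphaScreen. Buffer was PBS pH 7.4 with 0.01% Tween-20. Incubations ran 30 min at room temperature, with 10 ug/mL donor/acceptor beads.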
# BAZ2B inh = BAZ2B (human) inhibition. Potency, µM (highest dose often 114 µM), inactives show top-dose activity change, negative = inhibition, most hits filed as inhibitors. Q9UIF8. 4.4% of 360,000 active. AlphaScreen BAZ2B-H3K14Ac peptide displacement; note: potency is the fitted concentration of half-maximal effect; % is set by controls: 0 for no effect and ±100 for the full control effect; nearly all actives have a fitted effect of over 60% in size
# Target sequence (Q9UIF8 whole entry, looked up): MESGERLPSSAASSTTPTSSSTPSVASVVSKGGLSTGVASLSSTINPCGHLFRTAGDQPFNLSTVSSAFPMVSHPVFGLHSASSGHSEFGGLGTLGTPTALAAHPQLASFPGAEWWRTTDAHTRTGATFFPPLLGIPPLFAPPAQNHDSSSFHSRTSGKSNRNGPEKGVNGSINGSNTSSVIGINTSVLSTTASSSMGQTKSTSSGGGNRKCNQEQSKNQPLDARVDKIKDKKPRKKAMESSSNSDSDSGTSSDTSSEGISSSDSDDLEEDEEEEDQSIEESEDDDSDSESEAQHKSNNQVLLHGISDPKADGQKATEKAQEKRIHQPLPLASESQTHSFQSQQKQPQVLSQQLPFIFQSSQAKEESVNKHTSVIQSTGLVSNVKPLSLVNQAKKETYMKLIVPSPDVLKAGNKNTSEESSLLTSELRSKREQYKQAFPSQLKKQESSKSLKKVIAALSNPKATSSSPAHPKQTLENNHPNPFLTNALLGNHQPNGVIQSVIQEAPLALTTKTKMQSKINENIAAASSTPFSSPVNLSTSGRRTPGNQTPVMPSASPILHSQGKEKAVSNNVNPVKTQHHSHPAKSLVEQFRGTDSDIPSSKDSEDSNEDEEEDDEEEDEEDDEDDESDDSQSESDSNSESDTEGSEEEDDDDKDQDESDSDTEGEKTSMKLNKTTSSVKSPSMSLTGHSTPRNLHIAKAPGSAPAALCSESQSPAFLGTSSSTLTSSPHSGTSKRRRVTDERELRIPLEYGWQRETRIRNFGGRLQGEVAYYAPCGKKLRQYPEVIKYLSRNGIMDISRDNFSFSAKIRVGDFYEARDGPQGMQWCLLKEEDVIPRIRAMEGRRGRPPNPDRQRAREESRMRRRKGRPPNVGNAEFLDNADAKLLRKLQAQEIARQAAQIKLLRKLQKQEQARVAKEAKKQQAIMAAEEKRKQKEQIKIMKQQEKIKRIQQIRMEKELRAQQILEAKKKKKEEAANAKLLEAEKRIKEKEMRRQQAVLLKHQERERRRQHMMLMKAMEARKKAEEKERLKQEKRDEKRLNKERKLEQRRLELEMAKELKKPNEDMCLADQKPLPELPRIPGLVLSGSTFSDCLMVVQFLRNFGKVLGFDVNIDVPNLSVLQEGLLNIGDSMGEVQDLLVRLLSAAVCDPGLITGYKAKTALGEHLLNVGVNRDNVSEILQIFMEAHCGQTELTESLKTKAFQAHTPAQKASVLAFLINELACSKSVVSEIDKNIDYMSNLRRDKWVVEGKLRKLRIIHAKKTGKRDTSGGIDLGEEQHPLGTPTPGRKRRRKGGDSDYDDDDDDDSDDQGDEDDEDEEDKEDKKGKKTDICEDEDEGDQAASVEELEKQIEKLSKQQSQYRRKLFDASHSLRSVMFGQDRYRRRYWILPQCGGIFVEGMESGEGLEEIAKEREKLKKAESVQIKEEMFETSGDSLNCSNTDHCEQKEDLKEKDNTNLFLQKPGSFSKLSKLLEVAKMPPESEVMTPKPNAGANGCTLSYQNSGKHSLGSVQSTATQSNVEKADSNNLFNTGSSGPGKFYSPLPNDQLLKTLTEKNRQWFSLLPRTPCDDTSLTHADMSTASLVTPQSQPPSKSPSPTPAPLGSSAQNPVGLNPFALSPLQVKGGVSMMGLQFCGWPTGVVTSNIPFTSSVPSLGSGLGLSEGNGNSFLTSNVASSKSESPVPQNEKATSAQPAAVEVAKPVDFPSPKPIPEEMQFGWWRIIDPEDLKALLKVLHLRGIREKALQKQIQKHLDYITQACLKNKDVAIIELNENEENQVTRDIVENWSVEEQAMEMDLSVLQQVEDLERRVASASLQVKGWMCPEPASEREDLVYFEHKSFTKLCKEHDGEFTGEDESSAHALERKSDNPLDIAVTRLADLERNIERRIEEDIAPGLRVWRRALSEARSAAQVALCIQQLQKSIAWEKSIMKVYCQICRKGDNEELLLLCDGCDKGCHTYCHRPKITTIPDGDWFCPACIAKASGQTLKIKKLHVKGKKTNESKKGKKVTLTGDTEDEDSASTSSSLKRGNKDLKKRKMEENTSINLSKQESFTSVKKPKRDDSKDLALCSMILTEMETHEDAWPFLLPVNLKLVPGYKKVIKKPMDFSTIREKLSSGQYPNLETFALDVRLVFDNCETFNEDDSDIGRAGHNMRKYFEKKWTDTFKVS
#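 AlphaScreen displacement: compounds (up to 110uM) incubated 30 min at room temperature with a preformed 50 nM BAZ2B/50 nM biotinylated H3K14Ac peptide complex in PBS pH 7.4 with Tween-20. Donor and acceptor beads at 10 ug/mL final added, 20 min light-protected before reading.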
# G9a inh = inhibitors of human histone lysine methyltransferase G9a; G9a H3K9 monomethylation, AlphaScreen, 2 h; Q96KQ7; 8.8% of 350,000 active; Potency, µM (titrated, usually from 102 µM), for the others: top-dose activity, negative = inhibition, most hits filed as inhibitors; AID 504332; note: potency is the fitted concentration of half-maximal effect; % is set by controls: 0 for no effect and ±100 for the full control effect; nearly all actives have a fitted effect of over 75% in size
#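 Signal arises when biotinylated H3K9 peptide, once monomethylated, bridges streptavidin donor and antibody-captured acceptor beads. Enzyme at 20 nM was preincubated 15 min with test compounds; peptide 500 nM and SAM 20 uM then reacted for 2 h.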
# JMJD2A Tudor inh = blocks the human JMJD2A Tudor domain; O75164; AlphaScreen JMJD2A-Tudor / H3K4me3 peptide binding; Potency, µM (series often up to 114 µM), without a hit: at the highest dose activity change, negative = inhibition, most hits filed as inhibitors; 4.4% of 390,000 active; note: potency is the fitted concentration of half-maximal effect; % is set by controls: 0 for no effect and ±100 for the full control effect; nearly all actives have a fitted effect of over 50% in size
# Six1-Eya2 blk = inhibitors of human Six1/Eya2 interaction. 0.56% of 360,000 active. activity change, % (test concentration not listed). AlphaScreen GST-Six1/His-Eya2 binding, biochemical; stronger effect = lower value. Q15475+O00167; in the data active = activity change below about -65%; inconclusive = mostly about -30% to -63%; note: % is set by controls: 0 for no effect and ±100 for the full control effect
#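 AlphaScreen with GST-Six1 and His-Eya2 (5X mix: 250 nM and 500 nM), glutathione donor and nickel acceptor beads; buffer 50 mM Tris pH 8.0, 300 mM NaCl, 1 mM TCEP; 1 h at 37 C in the dark.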
# * hit, by the source's call; ? = inconclusive; . = not tested or not shown; [ ] = remark or other dose. The list is not random: actives were taken first. Their share in the collection is about 10%. Unless noted, calls come from the whole dose curve; as a rule, active = well fitted inhibition curve with a large enough effect; inconclusive = small, poorly fitted or top-dose-only effect; inactive = no such curve, though single readings can be large or run the other way.
SMILES,CtBP-E1A blk,HP1b binding inh,BAZ2B inh,G9a inh,JMJD2A Tudor inh,Six1-Eya2 blk
CCN(CC)S(=O)(=O)c1ccc(OC)c(NC(=O)C2CC(=O)N(c3ccc4c(c3)OCCO4)C2)c1 (stereo not given),-10.7,12.9%,-13.3%,.,-17.9%,-0.1
CC(C)N(Cc1ccccc1)C(=O)COC(=O)/C=C/c1cnc2ccccc2n1,-86.8*,-19.5%,?,-49.2%,-24.6%,-21.9
CSCC(=O)N1CCC(n2nccc2NC(=O)c2ccc3c(c2)OCO3)CC1,.,7.6%,0.6%,44.7µM*,?,2.0
Cc1ccc(C)c(OCCC(=O)OCC(=O)N2CCN(S(=O)(=O)c3ccc(Cl)cc3)CC2)c1,5.1,46.9%,1.7%,8.4%,-10.0%,12.2
O=C(OCc1nc2ccccc2[n+]([O-])c1C(=O)c1ccccc1)c1cccs1,-15.6,-18.4%,?,?,79.4µM*,-8.6
O=C(O)C(c1ccccc1)C(c1ccccc1)c1ccccc1 (stereo not given),15.8,50.7%,50.1µM*,-48.4%,-4.9%,-2.4
COc1cc2c(cc1OC)C(COc1ccc(F)cc1)N(C(=O)Cc1ccc(F)cc1)CC2 (stereo not given),.,24.5%,-18.7%,-29.5%[59 µM],-27.5%,.
COc1cc(CNn2c(C)n[nH]c2=S)cc(Br)c1OCc1ccc(F)cc1,-6.1,2.7%,?,22.4µM*,-31.2%,-5.4
CCOc1ccccc1C(=O)Nc1cc2c(cc1N1CCOCC1)n(C)c(=O)n2C,.,-10.5%,?,-16.3%[59 µM],-21.6%,.
C=CCOc1ccc(CNc2ccc3[nH]c(=O)[nH]c3c2)cc1OC,-7.0,6.2%,-27.3%,44.7µM*,-11.3%,?
O=C1CCCC2=C1C(c1ccccc1Cl)N=C(Nc1nc3ccccc3o1)N2 (stereo not given),.,.,.,.,-22.0%,.
CCOc1ccc(CCNC(=O)c2cc(C)nn2-c2ccccc2)cc1,6.6,24.6%,-3.5%,-4.3%,3.1%,-3.1
Cc1cccc(C(=O)NCC(c2ccco2)S(=O)(=O)c2cccs2)c1 (stereo not given),.,23.4%,-7.0%,0.6%[59 µM],-1.6%,.
S=c1[nH]cc(Cc2ccccc2)s1,-4.8,?,-31.8%,1.78µM*,3.98µM*,0.1
CS(=O)(=O)c1ccc(N)cc1,1.7,42.9%,7.7%,44.7µM*,-9.0%,6.3
COc1ccc2c(c1)cc(CNc1ccc(OC)c(OC)c1)c(=O)n2CC(=O)Nc1ccccc1C,.,42.6%,-14.8%,?,-2.4%,.
O=c1nc2s/c(=C\c3ccc(-c4ccccc4[N+](=O)[O-])o3)c(=O)n2nc1-c1ccccc1,-19.5,30.6%,10µM*,?,2.8%,-11.0
CCc1ccc(Nc2n[n+](-c3ccccc3)c(-c3cc(OC)c(OC)cc3Br)s2)cc1,-0.5,-5.7%,31.6µM*,?,79.4µM*,-9.3
CC1(C(=O)NCCC#N)CCN1C(=O)C1(c2ccccc2)CCCC1 (stereo not given),2.3,.,.,.,.,8.4
CN(C)c1ccc(/C=N/N(CCC(=O)NC(C)(C)C)C2=NS(=O)(=O)c3ccccc32)cc1,1.2,13.8%[57 µM],-1.8%,-13.9%,-7.4%,19.4
O=C(c1cc(-c2cccc(O)c2)on1)N1CCCCC1,-10.5,26.4%,11.0%,7.6%[59 µM],-6.8%,5.4
CCn1c2ccccc2c2cc(CN3CCN(C(=O)c4ccco4)CC3)ccc21,-21.1,?,?,?,35.5µM*,-23.5
Cc1ccc(-c2nnc(SCC(=O)NCc3ccccc3)o2)cc1,.,24.3%,6.7%,45.4%[59 µM],-7.8%,.
Cn1c(-c2ccc(Br)o2)nc2ccccc21,-0.9,19.7%,-34.2%,-9.7%[59 µM],-14.9%,1.8
C=CCOC(=O)N1CCC2CC1c1cc(-c3cccc(C)c3)ccc12 (stereo not given),25.7,89.5%,.,.,61.6%,21.3
SMILES,CtBP-E1A blk,HP1b binding inh,BAZ2B inh,G9a inh,JMJD2A Tudor inh,Six1-Eya2 blk
C/C(=N\Nc1ccccc1)c1cccc(N)c1,-23.6,?,?,8.91µM*,?,5.3
COc1ccc(-c2nn(-c3ccccc3)cc2C(=O)NC(=S)NNC(=O)c2ccncc2)cc1,?,?,-15.5%,31.6µM*,?,-29.1
O=c1c2cc(N3CCOCC3)ccc2[nH]c(=S)n1CCCN1CCCC1,-3.1,?,3.2%,?,79.4µM*,-6.5
CCN(CC)S(=O)(=O)c1ccc(C(=O)Nc2nnc(CSC)o2)cc1,-2.5,37.2%,79.4µM*,-0.2%,-9.7%,4.9
Nc1cc2c(cc1[N+](=O)[O-])-c1ccccc1C2=NO,0.2,?,.,.,28.2µM*,?
O=C(COC(=O)CCC(=O)c1cccs1)Nc1ccccc1C(F)(F)F,.,38.2%,.,.,-5.5%,3.6
O=C(Nc1ccc(F)c(Cl)c1)c1cc(C2CCCN(C(=O)CCc3ccccc3)C2)on1 (stereo not given),-0.2,.,.,.,.,-4.3
CCCS(=O)(=O)NCCc1sc2nc(-c3ccc(F)cc3)nn2c1C,.,35.6%,1.0%,9.9%[59 µM],6.8%,.
COc1ccc(N(C(=O)Cn2nnc3ccccc32)C(C(=O)NCc2ccco2)c2ccc(C)o2)cc1 (stereo not given),-12.8,-16.1%,44.7µM*,50.1µM*,-25.3%,-0.6
O=C(Oc1ccc(Cl)c2cccnc12)c1cccnc1,-82.1*,45.0%,56.2µM*,0.6%,-26.3%,-92.6*
CC1CCC(NC(=O)C2(C)Cc3ccccc3C(=O)N2Cc2ccc(Cl)cc2)CC1 (stereo not given),.,15.9%,3.2%,5.6%[59 µM],-16.0%,.
O=C(O)c1ccc(C2CCCCC2)cn1,-84.6*,36.0%,3.98µM*,?,1.58µM*,-90.0*
C#CCOCCOCCOCCNc1nc(N2CCN(C(=O)C([C@@H](C)O)n3cc([C@@H](N)CCCCN)nn3)CC2)nc(N2CCN(C(=O)[C@H](CCCN=C(N)N)n3cc(C(N)[C@@H](C)CC)nn3)CC2)n1 (stereo not given in full),-10.5,18.6%,.,.,56.2µM*,-0.6
O=C(NCc1ccccn1)Nc1cc(Cl)ccc1Cl,0.3,46.1%,-6.6%,46.1%,-7.6%,-3.6

# Bioassay records (PubChem BioAssay)
